Compound activity from PubChem BioAssay.
HSP90 refold inh = HSP90 inhibitors, primary screen, cell lysate, luminescence; inhibition, % at 5.6 µM; 290,000 tested, 0.91% active; AID 1789, 2009; Rabbit reticulocyte lysate, luciferase refolding luminescence, 3 h; Heat shock protein HSP 90 (rabbit reticulocyte lysate; luciferase refolding);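 active means inhibition above the screen-wide mean plus 3 SD, computed separately per campaign, cut at about 16% in these data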;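 further: inhibitors lower the luminescence because luciferase stays unfolded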
STAT1 inh = STAT1 signaling inhibitors, primary screen, cell-based, HTS, luciferase reporter; NIH 3T3 STAT1-luciferase reporter, IFN-gamma, luminescence; inhibition, % at 5.5 µM; 200,000 tested, 0.35% active; AID 920, 2007;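 active means inhibition above a set limit, the mean inhibition across all tested compounds plus 3 SD, cut at about 34% in these data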
HSF1 inh = HSF1 inhibitors in luciferase reporter cells, primary screen, cell-based, NIH3T3, luminescence; NIH3T3-HGL HSE-luciferase, MG132-induced, luminescence 8 h; active compounds read low; AID 2098, 2009; activity change, negative = inhibition, % at 7.5 µM (by protocol); 300,000 tested, 0.77% active;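 active means more than half of replicate wells show activity change below -50%, luminescence cut by over half; inconclusive means some wells, but at most half, below -50%; inactive means no replicate well below -50%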;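 further: luciferase reports HSF-1 transcriptional activity via heat shock element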
STAT3 blocker = IL-6 driven STAT3 reporter inhibitors, primary screen, U3A cells, luciferase, luminescence, MLSCN library; inhibition, % at 5.5 µM; IL-6 STAT3-luciferase reporter; host cell line lacks STAT1; 190,000 tested, 0.89% active;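 active means inhibition above the mean inhibition across all screened compounds plus 3 SD, cut at about 44% in these data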
PPC-1+TRAIL kill = compounds killing PPC-1 cancer cells with TRAIL present, primary screen, TRAIL potentiator project, ATPLite luminescence, uHTS; PPC-1 cells + TRAIL, ATPLite viability luminescence; cell killing (% activity), % at 4 µM or 5 µM; 220,000 tested, 0.41% active; AID 1443, 2008;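 active means cell killing above 50% in the first pass at 4 µM, then a duplicate retest at 5 µM averaging 50% or more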
C8 TRAIL sens = viability loss with TRAIL in NB7+C8 cells, primary screen, TRAIL sensitizer project, cell-based, ATPlite luminescence; inhibition (viability loss, TRAIL sensitization), % at 10 µM; 360,000 tested, 1% active;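 active means compounds causing at least 50% loss of cell viability in the single-dose screen, relative to plate controls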
HSP90 inh confirm = HSP90 inhibitors, confirmation, cell lysate, luminescence | shares compounds with HSP90 refold inh | rabbit reticulocyte lysate, luciferase refolding luminescence, 3 h | inhibition, % at 5.9 µM | 2,300 tested, 64% active | AID 1846, 2009; in the data active means inhibition above about 18%
luciferase ctr = firefly luciferase inhibitors, HSP90 counter-screen, confirmation, artefact control for HSP90 inhibitor project, biochemical, luminescence, triplicate; shares compounds with HSP90 refold inh; purified native firefly luciferase; inhibition, % at 5.9 µM; 2,300 tested, 48% active;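 active means inhibition above the mean inhibition of all tested sample wells plus 3 SD, cut at about 10% in these data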
Target sequence (P08659 whole entry, looked up): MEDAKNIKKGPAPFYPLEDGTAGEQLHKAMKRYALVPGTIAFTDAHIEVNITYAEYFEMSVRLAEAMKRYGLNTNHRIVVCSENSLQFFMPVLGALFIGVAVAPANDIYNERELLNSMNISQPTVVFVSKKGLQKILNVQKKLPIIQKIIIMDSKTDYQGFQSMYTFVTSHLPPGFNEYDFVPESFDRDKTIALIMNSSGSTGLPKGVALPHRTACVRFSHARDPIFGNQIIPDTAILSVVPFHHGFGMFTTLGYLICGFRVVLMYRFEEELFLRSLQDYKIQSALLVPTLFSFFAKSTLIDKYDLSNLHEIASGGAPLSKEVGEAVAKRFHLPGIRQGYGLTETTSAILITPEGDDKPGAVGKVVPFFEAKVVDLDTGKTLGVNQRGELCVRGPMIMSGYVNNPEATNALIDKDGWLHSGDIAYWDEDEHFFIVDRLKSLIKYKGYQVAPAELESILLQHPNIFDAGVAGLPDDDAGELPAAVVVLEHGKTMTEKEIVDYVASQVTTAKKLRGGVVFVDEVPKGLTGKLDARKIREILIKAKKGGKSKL
Hits are given with their value; . = inactive; ? = inconclusive; / = no result given. Most compounds without a hit are left out; they make up all but 2.4% or so of the library.

SMILES	HSP90 refold inh	STAT1 inh	HSF1 inh	STAT3 blocker	PPC-1+TRAIL kill	C8 TRAIL sens	HSP90 inh confirm	luciferase ctr
O=c1[nH]cc(S(=O)(=O)N2CCN(c3ccc(F)cc3)CC2)c(=O)[nH]1	/	/	/	/	/	.	/	/
Cc1ccc2nc(C(C)(C)C)c(Cc3cccc(Cl)c3)n2c1	/	/	/	/	/	.	/	/
Cc1cc(-c2ccccc2)c2c(=O)[nH][nH]c2n1	18	.	.	.	.	.	.	.
Cc1nnc(N/N=C\c2ccc(-c3ccccc3[N+](=O)[O-])o2)n1N	38	.	.	.	.	.	.	.
OCC[C@@H]1C[C@H](O)[C@@H](O)[C@@]2(OCc3ccc(CO)cc32)O1	/	/	/	/	/	.	/	/
O=C(N/N=C/c1cn(-c2ccccc2)nc1-c1cc2ccccc2o1)c1ccncc1	.	.	.	.	.	.	/	/
CN(Cc1ccccc1)C(=O)c1ccc(Cc2cn(C)c3ccccc23)nc1	/	/	/	/	/	.	/	/
CCN(CC)c1ccc(C2Nc3cccc4cccc(c34)N2)cc1	57	/	.	/	/	.	.	.
Cc1ccc(C(=O)Nc2cccc(NC(=O)c3cccnc3)c2)cc1	38	/	.	/	/	.	.	.
O=C(O)c1ccc(NC(=S)NC(=O)c2cncc(Br)c2)cc1	51	/	.	/	/	.	25	.
Fc1ccc(C2Nc3cccc4cccc(c34)N2)cc1	.	/	.	/	/	.	/	/
CCOC(=O)[C@]12CCC=C1N(Cc1ccco1)C(=O)[C@H](CC(=O)NCCCCc1ccccc1)C2	/	/	/	/	/	.	/	/
CCOC(=O)C1CCCN(C(=O)c2sc3nc(-c4ccc(OC)cc4)cn3c2C)C1 (stereo not given)	46	.	.	.	.	.	45	.
Nc1[nH]c(N=NC(=O)c2ccccc2)c2ccccc12	.	.	.	.	.	.	/	/
Cc1ccc([N+](=O)[O-])cc1N=C1C(=O)Nc2ccccc21	22	/	.	/	/	.	.	.
O=C(Oc1ccc2ccccc2c1)C1CCC1	37	/	.	/	/	.	.	.
CCOc1cc(C2C3=C(CCCC3=O)OC3=C2C(=O)CCC3)cc([N+](=O)[O-])c1O	31	.	.	.	.	.	.	.
O=C(NCCCN1CCCC1=O)c1cc(-c2cccnc2)nc2ccc(Cl)cc12	28	.	.	.	.	.	.	.
O=C(CSc1ccc(F)cc1)Nc1cccc(S(=O)(=O)N2CCOCC2)c1	/	/	/	/	/	.	/	/
C/C(=N\Nc1ccc(Cl)c(C(=O)O)c1)c1ccccn1	40	/	.	/	.	.	.	.
CN(C)c1ncnc2c1ncn2[C@H]1CN(Cc2ccco2)C[C@@H](CO)O1	/	/	/	/	/	.	/	/
COc1ccc(CCNC(=O)c2ccc3c(c2)OCCO3)cc1	.	.	.	.	.	.	/	/
COc1cccc(C(=O)Oc2ccc(/C=N/Nc3ccc(C(=O)O)cc3)cc2OC)c1	22	/	.	/	/	.	48	31
O=C(NCC[C@H]1CC[C@@H](NC(=O)C2CCC2)[C@@H](CO)O1)c1cc(Cl)cc(Cl)c1	/	/	/	/	/	.	/	/
O=C(O)c1cc(N/N=C/c2cccs2)ccc1Cl	24	.	.	.	.	/	67	21
SMILES	HSP90 refold inh	STAT1 inh	HSF1 inh	STAT3 blocker	PPC-1+TRAIL kill	C8 TRAIL sens	HSP90 inh confirm	luciferase ctr
CC1CCC(NC(=O)c2ccc3c(c2)OCO3)CC1 (stereo not given)	24	/	.	/	/	.	46	27
CC(C)CN(CCCNC(=O)CN1C(=O)COc2ccc(S(=O)(=O)N3CCCC3)cc21)CC(C)C	22	.	.	.	.	.	.	.
COc1cccc(CNC(=O)c2ccc(S(=O)(=O)N3CCCCC3)cc2)c1	/	/	/	/	/	.	/	/
O=C(NCCc1cccc(Cl)c1)c1ccc2c(c1)OCO2	20	/	.	/	/	57	40	29
Cc1cc(C(=O)OCC(=O)Nc2cccc(S(=O)(=O)N(C)C)c2)c(C)o1	.	/	.	/	.	.	/	/
CC1(C(=O)NS(=O)(=O)c2cccc(F)c2)CCN1C(=O)Cc1cccs1 (stereo not given)	/	/	/	/	/	.	/	/
COc1ccccc1-n1c(SCC(=O)N(C)C)nnc1-c1ccco1	/	/	/	/	/	.	/	/
Cc1cc(C)nc(NNC2=CC(=[N+]3CCCC3)CCC2)n1	.	.	.	.	.	.	/	/
O=C(C(=O)c1cccnc1)c1cccnc1	20	/	.	/	.	.	.	.
Cc1nn(-c2ccccc2)c(Cl)c1/C=N/NC(=O)c1[nH]ncc1Br	33	/	.	/	/	73	46	39
COCCNC(=S)N/N=C/c1c2ccccc2cc2ccccc12	.	/	.	/	/	.	/	/
O=C(Nc1nc2ccccc2[nH]1)c1ccc(OC(F)F)cc1	37	/	.	/	/	83	58	53
CC1CCCCC12NC(=O)N(CC(=O)NCc1ccc3c(c1)OCO3)C2=O (stereo not given)	26	.	.	.	.	.	.	.
COc1ccc(OC)c(NC(=O)C2(C)CCN2Cc2ccc(SC)cc2)c1 (stereo not given)	/	/	/	/	/	.	/	/
CC(NC(=O)CSc1nnc(-c2cccnc2)n1N)c1ccccc1 (stereo not given)	18	.	.	.	.	.	.	.
COC(=O)c1cscc1S(=O)(=O)Cc1ccccc1	.	/	.	/	/	.	/	/
COc1cccc2oc3cc(C#CC4(O)CCCCC4)ccc3c(=O)c12	26	/	.	/	/	72	30	19
COc1ccc(-c2cc(C(=O)Nc3c(C)n(C)n(-c4ccccc4)c3=O)c3ccccc3n2)cc1	.	/	.	/	/	.	/	/
CN(C)c1ccc(C=c2c3ccccc3n3c2cc(-c2ccc(Cl)cc2)[n+]3C)cc1	/	/	/	/	/	.	/	/
Oc1ccc(Cl)cc1CNc1cccc2cccnc12	27	/	.	/	/	.	.	.
Nc1ccn([C@@H]2O[C@H](CNCc3cc(Br)ccc3OCc3ccccc3)[C@@H](O)[C@H]2O)c(=O)n1	/	/	/	/	/	.	/	/
O=C(Nc1cccnc1)c1cccc(-c2cc3ccccc3oc2=O)c1	.	.	.	.	.	.	/	/
Cc1ccc(/C=C/c2nnc(-c3ccc(C)cc3)o2)cc1	32	.	.	.	.	.	.	.
O=C(/C=C/c1ccccc1Cl)Nc1ccccc1	.	/	.	/	.	.	/	/
CCOc1ccc(NC(=O)Nc2ccccc2C(N)=O)cc1	32	.	.	.	.	.	42	38
CC(C)NC(=O)C1(C)CSCC(=O)N1Cc1cccc(C(F)(F)F)c1 (stereo not given)	/	/	/	/	/	.	/	/
